# High-throughput results as filed in PubChem.
# Only a selection was taken, and hits are over-represented in it overall.
# Pf Dd2 inh: inhibitors of Plasmodium falciparum Dd2 growth; P. falciparum Dd2 growth, SYBR Green, 72 h; Potency, µM (titrated, usually from 28.9 µM), for the others: at the top dose activity, negative = inhibition, actives largely listed as inhibitors; 4.3% of 120,000 active; active = well fitted inhibition curve with a large enough effect;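 also: plate controls were DMSO vehicle for no effect and reference drug for full effect; nearly all actives have a fitted effect of over 65% in size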
#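 Readout: SYBR Green fluorescence, 485 nm excitation, 535 nm emission, after ~16 h lysis at 37C. Before that, Dd2-infected red cells (2.5% hematocrit) grew 72 h with compound, 29 uM top final concentration.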
# * = called active by the depositor; i = inactive; [ ] = dose if it differs, or a comment. Potency is read from the fitted curve at half-maximal effect.
SMILES,Pf Dd2 inh
COc1ccc(-c2ccnc(-c3nnc(C)n3Cc3cccnc3)c2)cc1OC,i
Cc1ccccc1OCC(=O)Nc1ccc2nc(SCCOc3ccccc3)sc2c1,-10.2%
COc1ccc(-n2c(SCC(=O)NC3CCCCC3)nc3c([nH]c4ccccc43)c2=O)cc1,10µM*
Cc1n[nH]c(C)c1C(N)C(=O)NCCN1CCCC1 (stereo not drawn),2.8%
C#C[C@H]1CN2CC[C@H]1C[C@@H]2CNS(=O)(=O)c1cccs1,8.91µM*
CCc1noc(-c2cn(C3CCN(C(=O)c4cccc(OC(F)(F)F)c4)C3)nn2)n1 (stereo not drawn),i
Cc1ccc(C2(O)CCN(c3ncccc3C(F)(F)F)CC2)nc1,-19.1%
O=C([C@H]1C[C@H](Oc2cccnc2)CN1C(=O)Nc1ccccc1)N1CCOCC1,0.4%
O=C(c1cccn2cncc12)N1CCOCC1,17.0%[44.1 µM]
Cn1nccc1C(=O)N1CC(c2ncc3c(-c4ccccc4)nccn23)C1,-15.7%[44.1 µM]
COCc1nc(C2CC(NC(=O)c3c(F)ccc(C)c3Cl)C2)cc(=O)[nH]1 (stereo not drawn),-18.5%
CCCc1cnc2c(c1SCC(=O)Nc1ccccc1OCC)c(=O)n(C)c(=O)n2C,1.6%
CCCCN(CCCC)CCNC(=O)c1cn(CC)c2ccc(S(=O)(=O)N(C)C3CCCCC3)cc2c1=O,-17.8%
COCCC1(NS(C)(=O)=O)CCN(C(=O)c2ccoc2)CC1,2.3%
Cc1ccc(-c2cc3c(=O)n(CCNC(=O)Cc4cccc(F)c4)ccn3n2)c(C)c1,-0.4%
CCN(Cc1nccn1C)C(=O)c1cc(-c2cnc(C)nc2)nc2ccc(F)cc12,-3.4%
O=C(Nc1cccc(C(F)(F)F)c1)Nc1ccc2snnc2c1,1.12µM*
COC(=O)c1ccc(-c2noc(C[C@@H]3O[C@H](CNS(C)(=O)=O)[C@@H](O)[C@H]3O)n2)cc1,8.7%[44.1 µM]
COc1ccc(CNC(=O)N2[C@H]3CC[C@@H]2c2cnc(-c4ccccc4)nc2C3)cc1,11.2µM*
O=C1CC2(CCN(Cc3ccc(C(F)(F)F)cc3)CC2)Oc2cc(Cl)ccc21,i
NC(=O)c1ccc(-c2nc3c([nH]2)CN(c2ncnc4ccsc24)CC3)cc1,10µM*
Cc1nc(-c2ccc(N(C)C)cc2)cc([C@H]2CN3CC[C@H]2C[C@@H]3CNC(=O)C(C)(C)C)n1,7.08µM*
CC(C)N1C(=O)CO[C@H]2CN(C(=O)c3ccncc3)C[C@H]21,18.3%[44.1 µM]
COc1ccc(S(=O)(=O)NC[C@H]2C[C@@H]3CCN2C[C@@H]3CN2CCCCC2)cc1,i
CCOc1ccc(CC(=O)NCCc2csc(-c3ccc(Cl)cc3)n2)cc1,i
SMILES,Pf Dd2 inh
COc1ccc(-c2nc(CSCC(=O)N3CCN(c4cc(Cl)ccc4C)CC3)c(C)o2)cc1,i
CN1CCCC1CCNc1nccc(-c2cnn(-c3ccc(F)cc3)c2)n1 (stereo not drawn),8.91µM*
CCCN(CCC)CCCNC(=O)c1cn(CC)c2ccc(S(=O)(=O)N3CCc4ccccc4C3)cc2c1=O,-17.8%
CCOc1ccc(-n2c(SCC(=O)NCC3CCCO3)nc3c([nH]c4ccccc43)c2=O)cc1 (stereo not drawn),0.7%
COc1cccc([S+](=O)([O-])N2CCCC3(CC(Cc4ccccc4)=NO3)C2)c1 (stereo not drawn),i
Cc1ccc(CN2CCSc3ccc(C(=O)N4CCN(c5cccc(C)c5C)CC4)cc32)cc1,6.31µM*
COc1cc2c(cc1Oc1ccccc1)NC(=O)C21CCN(C(=O)Cc2ccccc2)CC1,-10.5%
Cc1ncc2c(c1CNC(=O)c1ccccc1N1CCOCC1)CCNC2,3.4%
Cc1ccc(O)c(-c2n[nH]c3c2C(c2ccccc2F)N(Cc2ccco2)C3=O)c1 (stereo not drawn),4.47µM*
CN1C(=O)CC(C(=O)O)C12CCN(Cc1nc(C(=O)O)co1)CC2 (stereo not drawn),12.9%
CCn1c(CN2CCOCC2)nc2cc(NC(=O)c3cc(OC)c(OC)c(OC)c3)ccc21,-16.3%
CCCN1CCNc2cc(Nc3ccccc3)ncc2C1,8.91µM*
O=C(c1cc(F)ccc1F)N1C[C@@H](CO)[C@H](c2ccncc2)C1,-1.3%
CC(C)CNC(=O)Cc1c[nH]c2ncc(-c3cnn(C)c3)cc12,i
O=C(N[C@@H]1CN(c2ncccn2)C[C@H]1CO)c1ccoc1,-1.7%
Cn1nnnc1SCCNCc1ccc(OCc2ccccc2)cc1,i
COC(=O)N1CCc2nc(C)nc(-c3ccc(Cl)cc3)c2CC1,-13.3%[44.1 µM]
CC(C)N1C(=O)C2(CCCCC2)C1C(=O)NC1CC1 (stereo not drawn),i
CCCNC(=O)c1ccc2c(c1)N(Cc1cccc(C)c1)C(=O)c1ccccc1S2,-5.5%
CCc1ccc(CSc2nc(-c3ccc(OC)cc3)nc3c2Cc2c(CO)cnc(C)c2O3)cc1,-5.6%
CCCN1CC(Oc2ccc(-c3noc(-c4cccnc4)n3)cc2)C1,-11.1%
O=C(Cc1c[nH]c2ncc(-c3cn[nH]c3)cc12)NCc1cccnc1,11.2µM*
C=CCNC(=O)N1CCC(O)(c2csc(CN3CCN(c4ccccn4)CC3)n2)CC1,1.5%
CCC(=O)N(C1CCOCC1)C1CCN(Cc2cccc(F)c2F)CC1,i
O=C(Cc1c[nH]c2ncc(-c3ccc(F)c(Cl)c3)cc12)NCc1cccnc1,4.47µM*
SMILES,Pf Dd2 inh
COc1ccc2nc(N(Cc3cccnc3)C(=O)CCc3ccccc3)sc2c1,1µM*
O=C(NC1CCN(c2cc(-c3ccc(F)cc3)[nH]n2)C1)c1ccccc1Br (stereo not drawn),i
CCOc1ccc(CN(CCc2ccc3c(c2)OCO3)Cc2cc(OC)ccc2O)cc1,0.708µM*
CS(=O)(=O)NC[C@H]1C[C@@H]2CCN1C[C@@H]2CN1CCc2ccccc2C1,-16.4%[44.1 µM]
COCCn1ncc(N2CCCC(CC(=O)NCC3CC3)C2)cc1=O (stereo not drawn),25.0%
CC(C)Oc1cccc2c1c(NC(=O)c1ccn(C)n1)nn2Cc1ccccc1,8.91µM*
CC(C)Oc1cccc2c1c(NC(=O)C1CCCO1)nn2Cc1ccccc1 (stereo not drawn),i
Cc1nc2n(c1C(=O)Nc1cccc(Cl)c1C)CCC(Nc1ccc(F)cc1)C2 (stereo not drawn),-2.4%[44.1 µM]
O=C(NCc1ccccc1)c1ccc2nccn2c1,-13.4%[44.1 µM]
COc1ccccc1NC(=O)CN1CCC(O)(c2ccc(C)cn2)CC1,-8.1%
O=S(=O)(NC[C@H]1C[C@@H]2CCN1C[C@@H]2CN1CCCCC1)c1ccccc1,-4.8%[44.1 µM]
COc1ccccc1-c1nc(C2CC(=O)N(c3ccc(F)c(Cl)c3)C2)no1 (stereo not drawn),120.4%
COc1ccccc1Nc1nn2c(=O)c3ccc(C(=O)NC(C)c4ccccc4)cc3nc2s1 (stereo not drawn),-14.1%
Cc1noc(C)c1[S+](=O)([O-])N1CCC2(CC1)Cc1ccccc1NC2=O,-10.6%
COc1ccc(-c2cnc3[nH]cc(CC(N)=O)c3c2)cc1OC,0.631µM*
O=C(NCc1nnc2n1C(C(=O)NCCc1ccc(Cl)cc1)CC2)Nc1cccnc1 (stereo not drawn),18.1%
COc1cc2c(cc1OCc1ccccc1)N(C(=O)C(C)C)CC21CCN(C)CC1,i
COCc1cc(C[C@@H]2C[C@H](NC3CCOCC3)C2(C)C)no1,-12.2%[44.1 µM]
O=C1NCCOCCN(C(=O)c2ccccn2)[C@H]2CCC[C@@H]12,i
CN1CCC(N2CCC(N3C(=O)C4(CCCCC4)C3c3ccncc3)CC2)CC1 (stereo not drawn),-0.8%
NC(=O)c1ccc(-c2nc3c([nH]2)CN(C(=O)CN2CCOCC2)CC3)cc1,3.3%
